Source: PubChem (Paczesny and Yang Labs, IUPUI and University of Michigan)
The full list was thinned out, with hits kept by preference.
ST2 IL33 inh: inhibitors of human ST2 (IL1RL1) binding to IL-33; Q01638; AlphaLISA ST2-Fc/biotin-IL-33 interaction, 1 h; inhibition, % for hits at 17 µM; actives 2.3% (n = 78,000); in the data active means inhibition above about 30%
Target sequence (Q01638 whole entry, looked up): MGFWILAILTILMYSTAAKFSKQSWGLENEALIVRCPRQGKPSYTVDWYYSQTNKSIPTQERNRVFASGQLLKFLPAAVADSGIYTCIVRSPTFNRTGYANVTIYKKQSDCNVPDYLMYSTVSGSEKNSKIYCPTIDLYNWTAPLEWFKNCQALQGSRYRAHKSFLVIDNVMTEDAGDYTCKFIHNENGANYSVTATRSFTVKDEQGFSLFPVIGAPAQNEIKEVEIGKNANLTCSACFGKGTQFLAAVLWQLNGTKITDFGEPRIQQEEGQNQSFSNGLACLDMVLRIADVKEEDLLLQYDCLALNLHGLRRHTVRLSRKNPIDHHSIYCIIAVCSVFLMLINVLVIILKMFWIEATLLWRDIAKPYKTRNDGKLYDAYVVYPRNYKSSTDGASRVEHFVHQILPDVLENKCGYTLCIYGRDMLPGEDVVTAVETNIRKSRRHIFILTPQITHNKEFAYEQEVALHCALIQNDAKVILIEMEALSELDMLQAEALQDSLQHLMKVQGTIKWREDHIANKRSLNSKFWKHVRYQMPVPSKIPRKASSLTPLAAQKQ
Hits are given with their value; – = inactive; ! = not active in a repeat.

SMILES	ST2 IL33 inh
NC(=O)CCn1cc(-c2c(-c3ccccc3)ncn2CCO)c2ccccc21	–
COc1ccc(OCc2nc(C#N)c(NCCN3CCOCC3)o2)cc1	–
CN(C)c1ccc(-c2nc3cc(NC(=O)Cc4ccccc4)ccc3o2)cc1	–
Cc1c(NC(=O)c2cc(-c3ccc4c(c3)OCO4)on2)c(=O)n(-c2ccccc2)n1C	–
O=C(c1cccc(F)c1F)N1CCCCC1	–
CCOc1cc(/C=C2/C(=O)N(c3ccccc3)N=C2C)ccc1O	–
CC1(C)CC(=O)C2=C(C1)Nc1nc(SCc3ccccc3Cl)nn1C2c1ccncc1 (stereo not drawn)	42%!
COc1cc2oc(-c3ccccc3)cc(=O)c2c(O)c1OC	–
COc1ccccc1/C=C/C1=NC(=C\c2ccc(C)cc2)/C(=O)O1	38%
Cc1cc(C)n(-c2nc3ccccc3[nH]c2=O)n1	46%
CCCOc1cccc(C(=O)Nc2ccc(C)cc2[N+](=O)[O-])c1	32%
CC1(C)CC(=O)C2=C(C1)Nc1nc(SCc3ccccc3)nn1C2c1ccc(O)cc1 (stereo not drawn)	–
COc1ccc(-c2ccc3c(c2)C(=O)N2CC[C@H](NC(=O)CCC(=O)O)[C@H]2C(=O)N3)cc1	46%
Fc1ccc(CSc2nnnn2-c2ccc3c(c2)OCO3)c(Cl)c1	–
COc1ccc(-c2cc(C[C@H]3CNCC[C@H]3CC(=O)N3CCN(c4ccccc4)CC3)no2)cc1	–
COc1ccc(-c2nc[nH]c2-c2ccccc2)cc1Cn1cncn1	–
CCn1c(C2CCCN(C(=O)NC(C)(C)CC(C)(C)C)C2)nn(C)c1=O (stereo not drawn)	–
COc1ccc(OCC(=O)O)cc1	–
Cc1cc(C(=O)NC(C)c2nnc3n2CCNCC3)c2ccc(F)cc2n1 (stereo not drawn)	–
Cc1ccccc1-n1c(O)c(C=Nc2ccccc2)c2ccccc2c1=O	47.0%
Brc1ccc(CSc2nnc3c(n2)[nH]c2ccccc23)cc1	–
COc1ccc(/C=C2\N=C(c3ccccc3C)OC2=O)cc1	–
CC(C)c1nccn1CCCn1cnc(-c2ccccc2)c1-c1cnn(C)c1	–
O=C(c1ccccc1OC1CCN(Cc2cccc3c2OCO3)CC1)N1CCCCC1	–
CCOC(=O)C1CCN(S(=O)(=O)c2ccc3c(c2)NC(=O)CC(=O)N3)CC1	–
SMILES	ST2 IL33 inh
CCCC(=O)NCCc1nc2ccccc2n1C	–
O=C(CCc1cccnc1)N1C[C@@H]2[C@@H]3CC[C@@H](C3)[C@@H]2C1	–
CN1CCCN(Cc2ccc(Cl)cc2Cl)CC1	–
Cc1cccc(N2C(=O)CC(Sc3nccc(C)n3)C2=O)c1 (stereo not drawn)	–
Cc1ccc(C2NC(=O)NC3=C2C(=O)CCC3)cc1 (stereo not drawn)	–
O=C1c2ccccc2C(=O)N1CN(C(=O)c1ccccc1)c1ccc(F)cc1	77%
Cc1ccc(CN2C(=O)CCC2(C)C(=O)NCc2cccnc2)cc1 (stereo not drawn)	–
Cc1cc(C)c(Cn2c(=O)n(CC(=O)NCc3ccco3)c(=O)c3sccc32)c(C)c1	–
Cc1ccc(C2Nc3ccc(C(=O)c4ccccc4)cc3NC3=C2C(=O)CCC3)cc1 (stereo not drawn)	–
Nc1nc2n(n1)C(c1ccco1)CC(c1ccc(F)cc1)N2 (stereo not drawn)	–
O=[N+]([O-])c1cccc(CN2CCCCC2CCO)c1 (stereo not drawn)	–
COc1ccccc1C1C(C(=O)Nc2ccc(C)cn2)=C(C)NC2=C1C(=O)CC(C)(C)C2 (stereo not drawn)	–
Cc1c(C(=O)Nc2ccc(I)cc2Cl)cccc1[N+](=O)[O-]	–
COC(=O)[C@H]1C[C@@H](O)CCN1C(=O)c1cc(C)c(-c2ccccc2)s1	–
Cc1ccc(C23C[C@@H]4C[C@@H](CC(Cl)(C4)C2)C3)cc1N	–
Cc1cc(C)n(-c2cc(N3CCN(C(=O)C(C)C)CC3)ccc2[N+](=O)[O-])n1	–
O=C(C1CC=CCC1)N1CC(=O)N(C2CCCCC2)CC(OCc2cccnc2)C1 (stereo not drawn)	–
CCc1ccc(N(CC)S(=O)(=O)c2cccc3nonc23)cc1	–
O=C1OCCN1S(=O)(=O)c1ccc(Cl)cc1	–
NNC(=O)C(=O)Nc1nc(-c2ccc(Br)cc2)cs1	–
Cc1ccc(N2C(=O)CC(Sc3ncn[nH]3)C2=O)cc1C (stereo not drawn)	36%
Cn1nc(-c2ccc(NC(=O)c3ccccc3)cc2)cc1NC(=O)c1ccccc1	–
Clc1ccccc1N1CCN(Cc2ccc(Br)o2)CC1	–
Cc1ccccc1C1=N/C(=C\c2ccco2)C(=O)O1	44.0%
O=C(NC(Nc1ccc(Cl)cc1)C(Cl)(Cl)Cl)c1cccnc1 (stereo not drawn)	–
SMILES	ST2 IL33 inh
COc1ccc(-n2c(N)c(C#N)c3nc4ccccc4nc32)c(OC)c1	32%
CCOc1cc(CN2CCCN(C)CC2)ccc1OC	–
CCn1c(C2CCN(C(=O)CCN3CCCO3)CC2)n[nH]c1=O	–
COc1ccc(/C=C2/SC(=Nc3ccc(S(N)(=O)=O)cc3)NC2=O)cc1	37.0%
CC(CN(C)c1nc(-c2cccnc2)nc2c1cnn2C)N1CCOCC1 (stereo not drawn)	–
COc1ccc(N2CCN(C(=O)c3cn(C)c(=O)c4cc(OC)c(OC)cc34)CC2)cc1	46.0%
COc1cccc(N(CC(=O)Nc2ccc(C)c(Cl)c2)S(C)(=O)=O)c1	–
O=C(NCCCN1CCCC1)c1ccc(CS(=O)(=O)c2c(Cl)cccc2Cl)o1	–
COc1ccc([C@@H]2C(C#N)=C(N)S[C@H]2C(=O)c2ccccc2)cc1	–
O=C(c1ccc2c(c1)N(Cc1ccccc1)C(=O)c1ccccc1S2)N1CCCC1	–
O=C1OC(c2ccccc2)=N/C1=C\c1ccc(OC(F)F)cc1	–
Cc1cc(C=C2C(=O)N(C)C(=O)N(C)C2=O)c(C)n1-c1ccc(Cl)c(Cl)c1	–
Nc1cccc2c1C(=O)N(c1ccc(Cl)cc1)C2=O	–
COCc1cc(C)nc(SCC(=O)c2ccc(O)c(O)c2)c1C#N	–
O=C(Nc1nc(-c2cc3ccccc3oc2=O)cs1)c1ccccc1Br	–
CCc1nc(C)ccc1OCC(=O)N1CCOC(Cc2ccccc2)C1 (stereo not drawn)	–
O=C(c1ccc(Br)cc1)N(c1ccc(F)cc1)C1C=CS(=O)(=O)C1 (stereo not drawn)	–
Cc1ccc2nc(SCC(=O)c3ccc4c(c3)OCO4)[nH]c2c1	–
Nc1cccc(-c2csc(-c3ccccc3)n2)c1	–
O=C1CCCN2N=C(SCc3ccccc3Cl)SC2=N1	–
OCc1ccc(-c2nccn2Cc2cn3c(n2)SCC3)o1	–
O=[N+]([O-])c1ccc(N2CCN(Cc3ccc(Br)s3)CC2)cc1	36.0%
CCOC(=O)c1nn(Cc2cccc(OC)c2)c2c1CN(C(=O)c1csc(C(C)C)n1)CC2	–
COc1ccc(CN2C[C@H](O)C[C@H]2c2nc(-c3ccccc3)no2)c(OC)c1OC	–
O=C(c1ccccc1Cl)N1CCN(c2ccccc2)CC1	–
SMILES	ST2 IL33 inh
COc1ccc(-c2nc(C#N)c(N3CCOCC3)o2)cc1	–
CC1CN(C(=O)C2CCCCC2)CC(C)O1 (stereo not drawn)	–
CCCN(CCC)S(=O)(=O)c1cccc2nonc12	–
CC#CCN(Cc1ccco1)C(=O)CC(=O)Nc1ccc(C)cc1C	–
O=[N+]([O-])c1ccccc1S(=O)(=O)n1cnc2ccccc21	–
CC(Nc1ccc(Cl)cc1N)c1ccccc1 (stereo not drawn)	57.0%
Cc1cccc2oc(-c3cccc(N=Cc4ccc(O)cc4O)c3)nc12	–
Cc1ccc(NCc2cccnc2N(C)Cc2ccccc2)nn1	–
